TDP-43 yeast inh: inhibitors of TDP-43 toxicity in yeast. TDP-43 expressing yeast growth rescue, BacTiter-Glo, 24 h. Potency, µM (series often up to 46.1 µM), without a hit: at the highest dose growth rescue (activation), actives largely listed as activators. actives 1.8% (n = 410,000); also: % of control where 0% means no effect; nearly all actives have a fitted effect of over 50% in size
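Galactose-induced TDP-43 yeast, OD600=0.02, compound pinned; 24 hr, 30 deg C; BacTiter-Glo luminescence for growth. Inhibitors of TDP-43 toxicity read as activators.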
Abeta yeast res: restores growth of yeast expressing A-beta42 peptide. Potency, µM (series often up to 46.1 µM), most hits filed as activators. AID 1347071. yeast expressing A-beta42, growth rescue, OD600, 48 h; response scale: 0% DMSO, 100% iron-clioquinol control. actives 0.063% (n = 410,000); also: nearly all actives have a fitted effect of over 55% in size
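Yeast A-beta toxicity model in growth medium with pinned compounds, 48 h at 30 C; growth read as absorbance at 600 nm. Normalized to FeCl3/clioquinol equimolar mix (positive) and DMSO (negative).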
aSyn yeast inh: alpha-synuclein toxicity inhibition in yeast | AID 652106 | Yeast expressing alpha-synuclein, growth rescue, BacTiter-Glo, 24 h | Potency, µM (top dose mostly 46.1 µM), inactives show at the top dose growth rescue (activation), usual class: activators | actives 0.14% (n = 370,000); also: % of control where 0% means no effect; nearly all actives have a fitted effect of over 65% in size
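Rescue of yeast growth: cells expressing toxic alpha-synuclein, induced in galactose at OD600 0.02, incubated with compound 24 h at 30 C. ATP luminescence quantified growth; inhibitors of toxicity appear as activators.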
FUS yeast rescue: suppressors of FUS proteinopathy in yeast | S. cerevisiae FUS-expressing, growth rescue, OD600, 24 h | Potency, µM (series often up to 76.6 µM), most hits filed as activators | actives 0.24% (n = 390,000);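 also: plate controls were DMSO vehicle for no effect and reference control for full effect; nearly all actives have a fitted effect of over 55% in size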
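Cultures pregrown in 2.5% raffinose medium are shifted to minimal medium containing 2% galactose to express toxic FUS. Compounds are tested at several concentrations. After 24hr at 30C, growth is quantified at 600 nm absorbance.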
ERG Ets-DNA blk: inhibitors of human ERG Ets domain-DNA interaction. P11308. fluorescence polarization, His-ERG Ets domain / labelled DNA. Potency, µM (series often up to 76.9 µM), inactives show at the top dose FP activity, negative = inhibition, hits mostly inhibitors. actives 0.028% (n = 370,000). AID 624246; active = well fitted inhibition curve with a large enough effect in the polarisation, with a control signal flat; inconclusive = small, poorly fitted or top-dose-only effect, or effect the other way, or a change in a side signal; inactive = no such curve, though single readings can be large or run the other way; the % refers to the polarisation;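 also: polarization taken with two DNA probes labelled with fluorescein and Texas red; % of control where 0% means no effect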
Target sequence (P11308 whole entry, looked up, the tested form may be a part): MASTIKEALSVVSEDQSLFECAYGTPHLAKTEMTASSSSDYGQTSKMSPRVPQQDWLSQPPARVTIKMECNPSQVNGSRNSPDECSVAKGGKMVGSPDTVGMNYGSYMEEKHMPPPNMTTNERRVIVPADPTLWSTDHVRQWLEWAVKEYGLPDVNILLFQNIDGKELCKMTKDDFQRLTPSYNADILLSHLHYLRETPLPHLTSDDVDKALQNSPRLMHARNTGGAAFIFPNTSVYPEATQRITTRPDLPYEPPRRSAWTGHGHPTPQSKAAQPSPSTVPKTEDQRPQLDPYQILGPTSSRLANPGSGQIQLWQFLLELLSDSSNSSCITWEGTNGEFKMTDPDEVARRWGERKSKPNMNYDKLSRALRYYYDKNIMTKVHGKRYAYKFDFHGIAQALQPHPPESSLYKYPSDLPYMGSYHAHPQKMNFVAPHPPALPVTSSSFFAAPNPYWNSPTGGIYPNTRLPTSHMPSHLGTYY
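His-tagged ERG Ets domain (1 uM in the protein solution; 300mM KCl, 50mM Tris-HCl, 1mM EDTA, 1mM DTT, pH 7.5) received compound, then a probe mix of 5 nM fluorescein-DNA and 100nM Texas-615-DNA. Fluorescence polarization was read for both dyes.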
Mito fusion act: inhibitors of mitochondrial division or activators of mitochondrial fusion. S. cerevisiae fusion-defective mutant growth rescue, CellTiterGlo 48 h. Potency, µM (series often up to 46.1 µM), without a hit: at the highest dose growth rescue (activation), usual class: activators. actives 0.23% (n = 320,000); also: % of control where 0% means no effect; nearly all actives have a fitted effect of over 45% in size
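Read-out: ATP-based luminescence (CellTiterGlo, 10 min ambient) reporting growth of fusion-defective ts yeast after 48 hours at 37C on glycerol/ethanol YPEG medium in the presence of compound.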
* = called active by the depositor; i = inactive; ? = inconclusive; · = no result shown; [ ] = another dose, or the depositor's remark. Only some compounds are listed: those with a hit (about 2.2% of all), similar ones and a draw of the others. Unless noted, calls follow the shape of the dose curve; as a rule, active = well fitted curve in the direction sought with a large enough effect; inconclusive = small, poorly fitted or top-dose-only effect, or another doubt; inactive = no such curve, though single readings can be large; an effect the other way counts as inactive or inconclusive. Potency is read from the fitted curve at half-maximal effect.

SMILES | TDP-43 yeast inh | Abeta yeast res | aSyn yeast inh | FUS yeast rescue | ERG Ets-DNA blk | Mito fusion act
COc1ccc(N2CCN(C(c3cc4cc(C)ccc4[nH]c3=O)c3nnnn3Cc3ccccc3)CC2)cc1 (configuration not stated) | -8% | i | -5% | 8.9µM* | 1% | 0%
Cc1nc(Nc2ccccc2)sc1C(=O)c1ccc(F)cc1 | 22µM* | i | 0% | i | 1% | -102%
Cc1c(C(=S)Nc2ccccc2)cnn1-c1ccc([N+](=O)[O-])cc1 | 13µM* | i | 16% | · | 1% | -1%
COC(=O)C1=C(C)N(Cc2ccccc2)C(=NCc2ccccc2)N[C@H]1c1cccc(F)c1 | 15% | i | 3% | i | -10% | -12%
COc1cc(F)c(C2=CC(=O)C[C@H](c3ccc(Cl)cc3)C2)cc1F | ? | i | 0% | i | 0% | ?
O=C(NCCSc1c[nH]c2ccccc12)c1ccccc1Cl | 35µM* | i | · | i | -5% | ·
S=C(NCc1ccccc1)N1CCc2ccccc2C1 | 11µM* | i | 3% | i | 1% | 2%
Cc1ccc(C)c(S(=O)(=O)Nc2ccc(O)cc2)c1 | -2% | i | 1% | i | -6% | 0%
CCc1cnc2c(c1SC(C(C)=O)C(=O)N(C)C)c(=O)n(C)c(=O)n2C (configuration not stated) | 9% | i | · | i | 5% | ·
CC(C)(C)CC(=O)NCC(c1ccc2c(c1)OCO2)N1CCN(c2ccccc2)CC1 (configuration not stated) | 8% | i | · | i | 1% | ·
CC(C)CCn1c(=O)c2ccccc2n2c(CCl)nnc12 | 21% | i | -10% | i | 5% | 1%
CCc1ccc(OCC(=O)NNC(=S)NC(=O)C2CCCCC2)c(Br)c1 | 18µM* | 7.9µM* | 7.1µM* | i | 5% | -3%
COC(=O)[C@]12C[C@H](CC(=O)NCc3cccc4ccccc34)C(=O)N(Cc3ccc(Cl)cc3Cl)C1=C[C@H](COCc1ccccc1)O[C@@H]2C | · | · | · | i | · | ·
CC[C@H]1C(c2ccc(F)cc2)=NN(c2ccccc2)[C@@H]1CO | 11µM* | ? | 7% | i | -11% | ·
CCOc1ccc(N2CC(NC(=O)/C=C\c3ccc4c(c3)OCO4)CC2=O)cc1 (configuration not stated) | 23% | i | · | i | -2% | ·
CCOC(=O)C1C(=O)C=C(c2ccc(Br)cc2)CC1c1ccco1 (configuration not stated) | 25µM* | i | 4% | i | 6% | 4%
Cc1ccc(-c2noc(CN(C3CCCCC3)S(=O)(=O)c3ccc(F)cc3)n2)cc1 | 2% | i | · | i | -5% | ·
CC(C)CN=C(NS(=O)(=O)c1ccccc1)C(Cl)(Cl)Cl | 11µM* | i | 15% | ? | -4% | ?
Cc1ccc(-c2nc3ccc(Cl)cn3c2Cc2ccccc2C(F)(F)F)cc1 | 22µM* | i | 7% | ? | · | ·
O=C(Cc1c(Cl)cccc1Cl)Nc1ccncc1Cl | 11µM* | i | 2% | i | -6% | 1%
O=C1C=C(c2cccc(Br)c2)C[C@@H](c2ccc(Cl)cc2)C1 | 0% | i | 8% | i | -9% | ·
C=C1C=C(C)n2ncc(C(=O)NCCCCCC)c2N1 | · | · | 0% | · | · | ·
CCOc1ccc2nc(N(Cc3cccnc3)C(=O)c3ccco3)sc2c1 | 20µM* | i | · | i | -4% | ·
C#CCNC(=O)C1=C[C@@H](c2csc3ccccc23)C[C@@H](OCc2ccc(CO)cc2)O1 | 25µM* | i | 8% | i | -5% | -5%
Cc1ccc(Cc2c(-c3ccc(C)cc3)nc3ccc(Cl)cn23)cc1 | 25µM* | i | 0% | i | · | ·
SMILES | TDP-43 yeast inh | Abeta yeast res | aSyn yeast inh | FUS yeast rescue | ERG Ets-DNA blk | Mito fusion act
COc1ccc(Cl)cc1NC(=O)COC(=O)C1CC1 | 25% | ? | -1% | i | 12% | 9%
CS(=O)(=O)c1ccc(S(=O)CC(=O)OCc2ccccc2)c([N+](=O)[O-])c1 (configuration not stated) | -8% | i | -9% | i | -7% | 6%
COc1ccc(Cn2nnnc2C(c2cc3cc(C)ccc3[nH]c2=O)N2CCOCC2)cc1 (configuration not stated) | -19% | i | -1% | i | -13% | -1%
CN(C)c1ccc(C(O)c2cc3ccccc3s2)cc1 (configuration not stated) | 16% | ? | 14µM* | i | 0% | ·
Cc1cc2nc(-c3ccco3)c(Cc3cccc(Cl)c3)n2c(C)c1Br | 13µM* | i | 2% | i | · | ·
CCn1cc(C(=O)NCCc2ccc(C)cc2)c(=O)c2cc(S(=O)(=O)N3CCC(C)CC3)ccc21 | 8% | i | · | i | 18% | ·
N/C(=N\OC(=O)/C=C/c1ccccc1)c1ccc(Cl)cc1 | ? | i | -19% | i | -4% | 11%
CC(=O)Nc1cccc(NC(=S)Nc2cccc(Cl)c2Cl)c1 | -10% | i | -14% | i | 0% | -1%
COc1ccc(Cl)cc1NC(=O)COC(=O)Cc1cccs1 | 10µM* | i | 7% | i | -4% | 1%
CCCCOc1ccc(C(=O)NCc2nnnn2-c2ccc(C)c(C)c2)cc1 | 20µM* | i | · | i | 1% | ·
Cc1ccc2c(c1)[C@H]1[C@H](CO2)[C@H](c2ccccc2)[C@]2(C)C(=O)N(Cc3ccc(F)cc3)CC(=O)N12 | 21% | 16µM* | 0% | i | -8% | ·
CNC(=O)c1ccc(-c2sc3nc(N4CCOCC4)c4c(c3c2N)CC(C)(C)OC4)o1 | 17% | i | -2% | i | 3% | 8%
O=C1C=C(c2cccc(CO)c2)C[C@@H](c2ccc3c(c2)OCO3)C1 | 20µM* | i | 3% | i | 4% | 15%
CN(C(=O)c1ccc(NC(=O)Cc2cccc(NC(=O)C3CCCN(C(=O)C4CCCCC4)C3)c2)cc1)C1CCCC1 (configuration not stated) | 10% | i | -2% | 28µM* | 4% | 3%
CCc1ccc(NC(=O)CN2C(=O)C(c3ccc(Cl)cc3)=NC23CCCCC3)cc1 | 0% | i | · | i | 6% | ·
Cc1cccc(NC(=O)CN2CCN(C(=O)CN3C(=O)NC4(CCCCC4C)C3=O)CC2)c1C (configuration not stated) | 1% | i | -12% | i | 2% | ·
CC(CNC(=O)c1csc2c1CCCCC2)c1ccccc1 (configuration not stated) | 2% | i | · | i | 1% | ·
NC1=NC(=O)C(c2ccccc2)C(=O)N1 (configuration not stated) | -12% | i | -5% | i | 20% | ·
Cc1ccc(S(=O)(=O)NC(=O)COc2ccccc2C)c(C)c1 | 18µM* | i | 19% | · | -3% | 2%
COc1ccc(C(=O)c2ccc([N+](=O)[O-])cc2Cl)cc1 | 11µM* | i | 5% | i | 4% | 21%
CC(=O)N1CCc2cc(S(=O)(=O)NC(CC(C)C)C(=O)Nc3cc(C)cc(C)c3)ccc21 (configuration not stated) | 14% | i | · | i | -2% | ·
O=C(COc1ccccc1)Nc1nnc(-c2ccco2)o1 | ? | i | 2% | i | -3% | 9%
